Screening results: PubChem, several laboratories
In the library only some 3% were active in any assay of this set; here they are far more common.
MITF TRPM1 inh = reduces MITF-dependent TRPM1 promoter luciferase signal | actives 0.83% (n = 330,000) | inhibition, % at 12.5 µM | SK-MEL-5 TRPM1 promoter luciferase, 24 h;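 active = mean inhibition across replicates of 60% or more, whatever share of single replicates reaches that level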
PAX8 reporter = inhibitors of PAX8 transcriptional activity in RMG-I cells | RMG-I TPO-luciferase reporter, SteadyGlo, 24 h | inhibition, % at 12.6 µM | AID 652154 | actives 1.2% (n = 360,000);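 active = mean replicate inhibition at least 60% with every replicate also reaching 60%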;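 note: luciferase light reporting Pax8 driven TPO promoter activity; plate controls were median of neutral control wells for no effect and mitoxantrone controls for full effect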
Shn3 inh set2 = Schnurri-3 reporter inhibition in Clone20 osteoblasts | actives 0.52% (n = 360,000) | inhibition, % at 12.5 µM | Clone20 osteoblast Shn3 3'UTR firefly luciferase, 24 h;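 active = mean inhibition of at least 75% with every replicate also reaching 75%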;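 note: 0% = median of neutral control wells and 100% = pilot-screen positive control compound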
Peg3 promoter = reduces Peg3 promoter-driven luciferase expression in HeLa. HeLa PEG-Prom luciferase reporter, luminescence, overnight. inhibition, % at 20 µM. actives 1.7% (n = 360,000). AID 588405;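 active = inhibition of at least 50% at 20 µM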
EWS-Fli inh = EWS/Fli transcriptional activity inhibition. A673 NR0B1-luciferase reporter, viability-normalised. inhibition, % at 12.6 µM. actives 0.67% (n = 350,000). AID 651661;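 active = mean inhibition of at least 50% after viability correction, with every replicate also passing that limit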;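 note: firefly luciferase signal divided by Alamar Blue viability fluorescence both relative to DMSO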
ABHD5 PLIN5 PPI = inhibitors of human ABHD5-perilipin-5 interaction | AID 602281 | Split G. princeps luciferase complementation, luminescence, 4 h | inhibition, % at 4 µM | actives 0.78% (n = 360,000);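 active = inhibition above the mean inhibition across every tested compound plus 3 SD, cut at about 22% in these data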;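 note: 0% = DMSO only wells and the 100% control is not disclosed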
Target sequence (Q00G26 whole entry, looked up): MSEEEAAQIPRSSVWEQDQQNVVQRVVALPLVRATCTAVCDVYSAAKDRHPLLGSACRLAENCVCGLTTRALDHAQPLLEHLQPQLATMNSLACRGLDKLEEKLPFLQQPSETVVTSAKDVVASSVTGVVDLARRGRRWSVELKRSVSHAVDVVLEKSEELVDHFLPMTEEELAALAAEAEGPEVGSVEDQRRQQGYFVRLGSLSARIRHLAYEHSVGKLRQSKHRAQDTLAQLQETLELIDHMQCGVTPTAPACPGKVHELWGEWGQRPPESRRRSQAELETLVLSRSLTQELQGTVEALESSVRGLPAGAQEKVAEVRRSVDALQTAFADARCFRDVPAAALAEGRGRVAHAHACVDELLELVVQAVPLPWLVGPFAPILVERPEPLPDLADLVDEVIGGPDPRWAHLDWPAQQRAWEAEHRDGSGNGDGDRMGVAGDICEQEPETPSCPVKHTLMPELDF
Target sequence (Q8WTS1 whole entry, looked up): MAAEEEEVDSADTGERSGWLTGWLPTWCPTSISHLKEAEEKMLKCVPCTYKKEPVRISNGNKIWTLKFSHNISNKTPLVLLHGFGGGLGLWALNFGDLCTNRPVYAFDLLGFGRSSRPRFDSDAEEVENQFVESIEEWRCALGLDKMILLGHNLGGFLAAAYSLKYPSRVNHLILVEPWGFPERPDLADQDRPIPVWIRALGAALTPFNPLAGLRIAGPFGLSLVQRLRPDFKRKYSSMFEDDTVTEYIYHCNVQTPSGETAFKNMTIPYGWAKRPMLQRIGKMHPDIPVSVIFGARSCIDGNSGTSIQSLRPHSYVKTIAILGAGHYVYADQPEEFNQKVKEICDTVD
* hit, by the source's call; ? = inconclusive; · = no result shown.

SMILES	MITF TRPM1 inh	PAX8 reporter	Shn3 inh set2	Peg3 promoter	EWS-Fli inh	ABHD5 PLIN5 PPI
COCC(=O)Nc1ccc2c(c1)C(=O)N(C)[C@@H]1CC[C@@H](CC(=O)NCC3CC3)O[C@H]1CO2	·	5.9	·	·	1.3	·
CCOC(=O)N1CCN(S(=O)(=O)c2ccc(C(=O)Nc3sc4c(c3C(N)=O)CCN(CC)C4)cc2)CC1	20.7	38.5	20.7	76.1*	-1.2	-4.7
COc1cc(/C=C(/C#N)c2nc3ccccc3[nH]2)ccc1OCC(=O)Nc1ccccc1C	4.9	·	-9.5	103.5*	7.2	1.4
CCC(/C=C1\Sc2ccc(OC)cc2N1CCO)=C\c1sc2ccc(OC)cc2[n+]1CCO	96.1*	16.2	15.0	37.5	3.0	43.4*
COc1ccc(CN2CC3(CN(C(=O)C4CCC4)C3)c3c(n(C)c4cc(OC)ccc34)[C@H]2CO)cc1	·	·	·	·	7.7	·
COc1cccc(-c2nc(NC3CCCC3)c3ccccc3n2)c1O	14.3	8.0	86.3*	42.0	11.8	-2.2
COCC(C)N1C(=O)Cc2c1nc(N)c1c(N)nc(N3CCN(c4ccccc4F)CC3)c(C#N)c21 (stereo not given)	28.1	-2.8	73.4	55.2*	21.7	10.3
O=C(O[C@@H]1OC2COC(=O)c3cc(O)c(O)c(O)c3-c3c(cc(O)c(O)c3O)C(=O)O[C@@H]([C@H]1O)[C@@H]2O)c1cc(O)c(O)c(O)c1	-2.3	·	-7.1	13.9	·	28.0*
COc1ccc(S(=O)(=O)N(C)C[C@@H]2OCCCC[C@H](C)Oc3ccc(NC(=O)Nc4ccc(F)cc4)cc3C(=O)N([C@H](C)CO)C[C@H]2C)cc1	·	66.9*	·	·	19.2	·
O=C1/C(=C/c2cccc([N+](=O)[O-])c2)CSc2ccc(Cl)cc21	-12.4	-13.5	3.8	-8.2	-10.5	-2.6
CCN(CC)c1ccc(C(NC(=O)C(C)C)c2ccc3cccnc3c2O)cc1 (stereo not given)	·	92.8*	79.7	47.5	44.5	15.1
Cc1cccc2sc(N(CCCN(C)C)C(=O)CN3C(=O)c4ccccc4C3=O)nc12	-2.0	-2.4	-13.5	-38.0	11.3	18.4
C[C@@H](NC(=O)C[C@H]1CC[C@H]2[C@@H](COC[C@@H](O)CN2C(=O)Nc2cc(Cl)cc(Cl)c2)O1)c1ccccc1	·	-2.4	·	·	10.6	·
COc1ccc(S(=O)(=O)Nc2ccc3c(c2)CC(=O)N([C@@H](C)CO)C[C@@H](C)[C@H](CN(C)Cc2ccc(Cl)c(Cl)c2)O3)cc1	·	32.2	·	·	-0.2	·
Cc1ccccc1S(=O)(=O)Cc1ccc(C(=O)N2CCN(c3cccc(C)c3C)CC2)o1	53.5	·	11.8	69.9*	·	10.3
CCc1ccc(N=c2c([N+](=O)[O-])nn(-c3ccc4c(c3)OCCO4)n2O)cc1	4.7	1.5	5.4	-165.4	1.9	1.1
COc1cccc2c1C(=O)c1c(O)c3c(c(O)c1C2=O)C[C@@](O)(C(=O)CO)C[C@@H]3O[C@H]1C[C@H](N)[C@@H](O)[C@H](C)O1	82.8*	·	82.8	93.5*	·	6.0
O=C(CCN1C(=O)/C(=C\c2ccccc2Cl)SC1=S)N1CCN(c2ccccc2)CC1	-1.6	·	-15.2	100.0*	·	-5.3
C[C@@]12C(=O)Nc3cc(F)ccc3C(=O)N1[C@H]1c3cc(Br)ccc3OC[C@@H]1[C@@H]2c1ccccc1	9.6	-2.1	13.1	54.0*	49.8	-4.9
O=C(CCN1C(=O)/C(=C/c2ccccc2F)SC1=S)Nc1ccccn1	7.1	-1.9	3.2	-9.0	·	1.7
O=C1C(Cl)=C(N2CCN(c3ccccc3[N+](=O)[O-])CC2)C(=O)c2ccccc21	26.7	18.0	95.7*	100.5*	?	-6.7
CCN(CC)CCNC(=O)c1ccc(NC(=O)c2ccc3c(c2)CCC3)cc1	-62.5	-12.1	-11.7	-42.9	-16.4	-7.8
CCOC(=O)c1sc(NC(=O)c2ccccc2OC)nc1C	-21.1	-75.2	-30.9	-182.7	86.0*	-2.1
COc1ccc(S(=O)(=O)N(C)C[C@H]2OCCCC[C@@H](C)Oc3ccc(NC(=O)Nc4ccc(C(F)(F)F)cc4)cc3C(=O)N([C@@H](C)CO)C[C@H]2C)cc1	·	8.1	·	·	-4.2	·
Cc1ccc(C)c(-n2c3nc(=O)[nH]c(=O)c-3cc3cc([N+](=O)[O-])ccc32)c1	?	33.9	6.1	48.6	70.2*	16.1
CC(C)C[C@@H](CN1CCCC1CN1C(=S)NC[C@@H]1Cc1ccc(O)cc1)N1C[C@H](Cc2ccc(O)cc2)N(CCc2ccccc2)C1=S (stereo not given in full)	34.6	71.2*	42.7	91.1*	7.3	1.8
C[C@H]1CN([C@@H](C)CO)C(=O)c2cccc(NC(=O)C3CCOCC3)c2O[C@H]1CN(C)Cc1ccc(C(F)(F)F)cc1	·	-1.2	·	·	-5.2	·
